In the library only some 2.7% were active in any assay of this set; here they are far more common.
Nrf2 block: Nrf2 qHTS screen for inhibitors | Potency, µM (series often up to 46 µM), usual class: inhibitors | actives 2.1% (n = 360,000) | AID 504444, 2011 | A549 ARE-Fluc reporter, luciferase luminescence, 18-24 h; also: nearly all actives have a fitted effect of over 60% in size
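In this cell-based qHTS, ARE-driven firefly luciferase in A549 cells reports Nrf2 activity; the luminescent signal after BugLite lysis is the measured value, with a prior CellTiter-Fluor read for cell health.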
LDHA inh: qHTS assay for inhibitors of human lactate dehydrogenase | purified LDHA, NADH/diaphorase-resazurin fluorescence; active compounds read low | activity change, % (values are at about 110 or 230 µM) | actives 0.15% (n = 480,000) | AID 1347041, 2019; in the data active = activity change below about -30%; inconclusive = mostly about -25% to -30%
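Human LDH5 (2 nM) was incubated with 0.06 mM NADH and 0.2 mM pyruvate for 5 min at room temperature in Tris pH 7.4. Remaining NADH was coupled through diaphorase/resazurin, and resorufin fluorescence was read at 0 and 20 min.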
A549 viability: Nrf2 qHTS screen for inhibitors: counterscreen for cytotoxicity; A549 ARE-Fluc cells, CellTiter-Fluor viability, 18-24 h; Potency, µM (doses to about 46 µM), actives largely listed as inhibitors; actives 0.16% (n = 390,000)
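A549 ARE_Fluc cells in 5% FBS OPTI-MEM were exposed to compounds in concentration-response for 18-24 h at 37 deg C. Viability was read by CellTiter-Fluor fluorescence (Ex 405/Em 525) after 30 min, before the luciferase read.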
ALOX12 inh: Primary qHTS assay for inhibitors of human arachidonate 12S-lipoxygenase (ALOX12): Round 2. purified 12hLO, xylenol orange hydroperoxide absorbance. actives 1.1% (n = 580,000). Potency, µM (series often up to 108 µM), most hits filed as inhibitors. AID 1671190, 2021
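Purified human 12hLO at 150 nM in 25 mM Hepes, 0.01% Triton X-100, pH 7.0, preincubated 15 min at room temperature with compound. Reaction started with 40 uM arachidonic acid, 30 min at room temperature. Hydroperoxide measured by Fe-xylenol orange, 573/405 nm absorbance ratio.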
Nrf2 ARE act: qHTS of Nrf2 Activators; AREc32 ARE-luciferase reporter (MCF7-derived line), luminescence, 24 h; Potency, µM (titrated, usually from 46.1 µM), actives largely listed as activators; actives 0.31% (n = 410,000); also: nearly all actives have a fitted effect of over 65% in size
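AREc32 cells carrying an ARE-driven firefly luciferase, 1000 cells/well in OPTI-MEM with 5% FBS, dosed after overnight attachment and incubated 24 hr at 37 deg C. Steady-Glo luminescence read after 30 min at RT.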
mIDH1 inhibitor: qHTS for Inhibitors of mutant isocitrate dehydrogenase 1 (IDH1): qHTS. Isocitrate dehydrogenase [NADP] cytoplasmic (Homo sapiens), O75874. IDH1-R132H enzyme, NADPH consumption, diaphorase/resazurin fluorescence. Potency, µM (titrated, usually from 76.6 µM), hits mostly inhibitors. actives 0.093% (n = 390,000). AID 602179, 2012; also: nearly all actives have a fitted effect of over 65% in size
Target sequence (O75874 whole entry R132H, stated change not applied): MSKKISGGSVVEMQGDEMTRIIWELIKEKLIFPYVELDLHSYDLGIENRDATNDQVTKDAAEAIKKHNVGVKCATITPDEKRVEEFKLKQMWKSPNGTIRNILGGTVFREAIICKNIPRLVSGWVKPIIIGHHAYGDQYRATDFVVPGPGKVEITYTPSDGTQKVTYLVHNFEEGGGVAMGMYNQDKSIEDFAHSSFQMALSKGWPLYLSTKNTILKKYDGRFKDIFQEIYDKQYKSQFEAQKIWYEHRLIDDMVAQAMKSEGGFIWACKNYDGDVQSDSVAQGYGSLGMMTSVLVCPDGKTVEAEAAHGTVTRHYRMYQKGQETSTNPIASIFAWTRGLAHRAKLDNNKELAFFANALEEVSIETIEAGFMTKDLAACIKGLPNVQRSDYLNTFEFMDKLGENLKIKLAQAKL
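IDH1-R132H (0.5 ug/mL dispensed) in pH 7.5 Tris buffer was preincubated 30 min with compound, then given a substrate mix of 0.016 mM NADPH and 2 mM alpha-KG for 80 min at room temperature; remaining NADPH was read by diaphorase/resazurin fluorescence.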
Resorufin autofl: qHTS for Inhibitors of mutant isocitrate dehydrogenase 1 (IDH1): Cherrypicks Autofluorescence Interference. shares compounds with mIDH1 inhibitor. Resorufin detection reagent fluorescence interference, cell-free. inhibition of signal, % at 51.2 µM. 750 tested, under 10 active
IDH1 WT: qHTS for Inhibitors of mutant isocitrate dehydrogenase 1 (IDH1): Cherrypicks in WT IDH1. WT IDH1 enzyme, NADPH diaphorase/resazurin fluorescence. AID 623995, 2012. shares compounds with mIDH1 inhibitor. actives 9% (n = 750). Potency, µM (series often up to 115 µM), usual class: inhibitors; also: nearly all actives have a fitted effect of over 55% in size
Target sequence (O75874 whole entry, looked up): as the sequence (O75874 whole entry R132H, stated change not applied) above, with H132R counted along it
IDH1 R132H conf: qHTS for Inhibitors of mutant isocitrate dehydrogenase 1 (IDH1): Confirmation of Cherrypicks; shares compounds with mIDH1 inhibitor; IDH1 R132H enzyme, NADPH diaphorase/resazurin fluorescence; Potency, µM (doses to about 76.6 µM), most hits filed as inhibitors; actives 83% (n = 750); also: nearly all actives have a fitted effect of over 50% in size
Hits are given with their value; 0 = inactive; ? = inconclusive; - = not tested or not shown; [ ] = dose if it differs, or a comment. Unless noted, calls follow the shape of the dose curve; as a rule, active = well fitted curve in the direction sought with a large enough effect; inconclusive = small, poorly fitted or top-dose-only effect, or another doubt; inactive = no such curve, though single readings can be large; an effect the other way counts as inactive or inconclusive.

SMILES	Nrf2 block	LDHA inh	A549 viability	ALOX12 inh	Nrf2 ARE act	mIDH1 inhibitor	Resorufin autofl	IDH1 WT	IDH1 R132H conf
COc1cc2cnc(-c3ccccc3)c(-c3ccc(C(F)(F)F)cc3)c2cc1OC	?	0	?	0	0	?	0	0	16µM
Cc1ccc(-c2nnc(Nc3ccc(F)cc3)c3ccccc23)cc1S(=O)(=O)NC(C)C	?	0	0	0	0	?	0	0	?
COc1ccc(NC2=C(c3ccccc3)C(=O)c3ccccc32)cc1Cl	0	0	0	0	0	?	0	0	7.1µM
COc1cccc(C2c3c(-c4cc(Cl)c(C)cc4O)n[nH]c3C(=O)N2Cc2cccnc2)c1 (centres undefined)	?	0	0	0	0	?	0	0	16µM
Cc1ccc(S(=O)(=O)N2CCc3ccccc3C2)cc1	0	0	0	0	0	0	-	-	-
Cc1cc(C)cc(N(C(=O)c2sc(C)nc2C)C(C(=O)NCc2ccco2)c2ccccc2)c1 (centres undefined)	?	0	0	0	0	?	0	0	13µM
CC(=O)c1ccc(-c2csc3ncnc(Sc4nnnn4C)c23)cc1	?	0	0	-	-	-	-	-	-
Cc1nc2sc3c(c2c(-c2ccc(Cl)cc2)c1C(N)=O)CCCC3	-	0	-	0	-	-	-	-	-
COc1ccc(Nc2c3c(nc4ccc(NC(=O)/C=C/c5cc(OC)c(OC)c(OC)c5)cc24)CCCC3)cc1OC	0[9.27 µM]	0	?	0	?	?	0	0	?
CN1CC=C2C(C#N)=C(N)C(C#N)(C#N)C(c3ccsc3)C2C1 (centres undefined)	0	0	0	0	0	?	0	0	?
Cc1ccc(NC(C)C(=O)N/N=C/c2ccc([N+](=O)[O-])s2)cc1 (centres undefined)	?	0	?	0	0	0	-	-	-
Cc1ccc(-c2cc3c(n2-c2ccc(C(=O)O)cc2)CCCC3=O)cc1	0	0	0	0	0[9.22 µM]	?	0	0	35µM
CCc1nc(N2CCN(C(=O)CCCl)CC2)c2c3c(sc2n1)CCCC3	-	0	-	0	0	0	-	-	-
Cc1ccccc1N(C(=O)c1snc(C(N)=O)c1N)C(C(=O)NC1CCCC1)c1ccco1 (centres undefined)	?	0	0	0	0	?	0	0	39.8µM
COc1cccc(N2C(=O)CSC23C(=O)N(Cc2ccccc2)c2ccccc23)c1 (centres undefined)	0	0	0	0	0	0	-	-	-
N/C(=N\OC(=O)/C=C/c1ccccc1)c1cccnc1	0	0	0	0	?	0	-	-	-
N#CC1=C(N)NC(SCC(=O)Nc2ccc(Br)cc2)=C(C#N)C12CCCCC2	?	0	?	0	0	?	0	0	22.4µM
CNC(=O)/C(C#N)=C/c1c(N(Cc2ccccc2)Cc2ccccc2)nc2ccccn2c1=O	?	0	23µM	?	0	52µM	0	0	25µM
